39 molecules from PubChem BioAssay (Tox21) can be followed below.

Results filed as inconclusive are left out. Where a call stands in place of a potency, no number is given. The source made the active and inactive calls. Calls follow the shape of the full dose curve.

This assay addresses 5-hydroxytryptamine receptor 2A (Homo sapiens) (UniProt P28223). In words: 5-hydroxytryptamine receptor 2A (HTR2A) small molecule antagonists, cell-based qHTS assay (AID 1963586). Also: nearly all actives have a fitted effect of over 45% in size. A digest of the protocol:
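CHO cells stably expressing human HTR2A were plated for 18 h at 37 C, then loaded with calcium dye for 1 h. Compounds were preincubated 5 min at room temperature before DOI (4 nM solution) was added. Kinetic fluorescence was read for 3 min.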

Sequence of 5-hydroxytryptamine receptor 2A (Homo sapiens) (P28223 whole entry, looked up): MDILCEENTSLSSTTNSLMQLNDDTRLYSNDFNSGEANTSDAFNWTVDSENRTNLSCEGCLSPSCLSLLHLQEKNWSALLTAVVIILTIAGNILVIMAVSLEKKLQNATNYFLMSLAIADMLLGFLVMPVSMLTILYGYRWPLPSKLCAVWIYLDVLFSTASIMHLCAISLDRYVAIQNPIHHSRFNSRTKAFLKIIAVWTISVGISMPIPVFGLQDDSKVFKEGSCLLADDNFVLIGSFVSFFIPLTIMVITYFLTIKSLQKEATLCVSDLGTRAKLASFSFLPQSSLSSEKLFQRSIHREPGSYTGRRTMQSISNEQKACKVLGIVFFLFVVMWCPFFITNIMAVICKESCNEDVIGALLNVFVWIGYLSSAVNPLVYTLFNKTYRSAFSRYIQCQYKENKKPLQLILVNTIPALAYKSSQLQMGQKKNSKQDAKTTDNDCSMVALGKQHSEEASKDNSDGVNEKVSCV

As for `Clc1ccc2n[nH]nc2c1`, the Potency entry is “inactive”.

With `OCCN1CN(CCO)CN(CCO)C1`, the Potency result is “inactive”.

`C=CS(=O)(=O)O`: the Potency result was “inactive”.

Turning to `CN(C)CCn1nnnc1SCC1=C(C(=O)O)N2C(=O)[C@@H](NC(=O)Cc3csc(N)n3)[C@H]2SC1`, the Potency result was “inactive”.

`CCCCCCCCSCc1cc(C)c(O)c(CSCCCCCCCC)c1`: the Potency result was “inactive”.

As for `OC(CCN1CCCC1)(c1ccccc1)C1CCCCC1` (centres undefined), the Potency entry was “inactive”.

Consider `CCOC(=N)CC(=O)OCC`, for which the Potency result was “inactive”.

For the molecule `CCCCC`, the Potency entry was “inactive”.

Turning to `O=c1[nH]cnc2ccccc12`, the Potency entry is “inactive”.

Regarding `CC(C)C(=O)OCc1ccccc1`, the Potency entry was “inactive”.

For the molecule `Cc1cccc2nccnc12`, the Potency result is “inactive”.

Consider `CCCCc1ccc(N)cc1`, for which the Potency result was “inactive”.

Take `CCOC(=O)c1ccc(NC(=O)CN2CCCCC2)cc1`: the Potency result was “inactive”.

As for `CC1=CC[C@H](C(C)C)C=C1`, the Potency entry is “inactive”.

Turning to `Nc1ccc2cc(S(=O)(=O)O)ccc2c1`, the Potency result was “inactive”.

As to `O=S1(=O)CC(Cl)(Cl)C(Cl)(Cl)C1`, the Potency entry was “inactive”.

Consider `CN(C[C@@H](CC[N+]12CCC(C3CCCCC3)(CC1)CC2)c1ccc(Cl)c(Cl)c1)C(=O)c1cc(C(F)(F)F)cc(C(F)(F)F)c1`, for which the Potency entry is “inactive”.

For `COCCCN1CCC(NC(=O)c2cc(Cl)c(N)c3c2OCC3)CC1`, the Potency entry was “inactive”.

Regarding `CCCCOC(=O)/C=C\C(=O)OCCCC`, the Potency result is “inactive”.

For the molecule `C=CCCCC`, the Potency result is “inactive”.

For the molecule `CCOC(=O)Nc1ccc(NCc2ccc(F)cc2)nc1N`, the Potency entry is “inactive”.

For `COc1cc2c(cc1OC)C(=O)CC2`, the Potency entry is “inactive”.

Take `C[Si](C)(CCCN)O[Si](C)(C)CCCN`: the Potency result was “inactive”.

For the molecule `CC(=O)O[C@@H]1C(=O)O[C@@H]2[C@H]1OC(=O)[C@@H]2OC(C)=O`, the Potency entry was “inactive”.

For `CC(Cl)C(Cl)Cl` (centres undefined), the Potency entry is “inactive”.

For the molecule `CO[Si](CCC1CCC2OC2C1)(OC)OC` (centres undefined), the Potency entry was “inactive”.

Consider `CCCS(=O)c1ccc2nc(NC(=O)OC)[nH]c2c1` (centres undefined), for which the Potency entry is “inactive”.

As for `ClC(Cl)(Br)Br`, the Potency result was “inactive”.

Take `CCCCCCCC`: the Potency entry was “inactive”.

With `CC(=O)OC(C)(C)Cc1ccccc1`, the Potency entry was “inactive”.

In the case of `Brc1ccccn1`, the Potency entry was “inactive”.

As to `Cc1c(C2(c3cc(Br)c(O)c(Br)c3C)OS(=O)(=O)c3ccccc32)cc(Br)c(O)c1Br`, the Potency entry is “inactive”.

In the case of `C[Si]1(C)O[Si](C)(C)O[Si](C)(C)O1`, the Potency entry is “inactive”.

Regarding `Oc1ccc(Oc2ccccc2)cc1`, the Potency entry was “inactive”.

Consider `CCCCCC(=O)OCC`, for which the Potency entry is “inactive”.

Turning to `CCOC(=O)C1=NN(c2ccc(Cl)cc2Cl)C(C)(C(=O)OCC)C1` (centres undefined), the Potency result was “inactive”.

Take `Oc1ccc(-c2ccc(O)cc2)cc1`: the Potency result is “inactive”.

`CC(=O)Nc1cccc(C)c1`: the Potency result is “inactive”.

Take `C[Si](NC1CCCCC1)(NC1CCCCC1)NC1CCCCC1`: the Potency result is “inactive”.
